In all, about 1,200 compounds went through this assay and about 650 (54%) were called active. Inconclusive results (about 5%) are left out.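 The calls were made as follows: active = signal-lowering curve whose fitted half-maximal concentration is at or below ten times the top valid dose tested; inconclusive = flat curve with 30 to 70% inhibition, or poor fit; inactive = signal increase, flat within 30%, or potency beyond limit.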 The set was probably picked from earlier hits. A selection follows. Measured potencies and affinities stand elsewhere.
Assay: EBV LMP1 TES2 canonical NF-kB signalling blockers – cell-based, HEK293, luciferase, cherry-pick, dose response (AID 588343)
Details: HEK293 LMP1 TES2 NF-kB luciferase reporter, 16 h; series mostly up to 35 µM

Row | Compound | outcome
1 | Cc1ccc(CNC(=O)C(=O)NCC2OCCN2S(=O)(=O)c2ccc(Cl)cc2)cc1 (configuration not stated) | inactive
2 | CN(C)CCCC1(c2ccc(F)cc2)OCc2cc(C#N)ccc21 (configuration not stated) | inactive
3 | CC(=O)O[C@]1(C(C)=O)CC[C@H]2[C@@H]3C=C(C)C4=CC(=O)CC[C@@H]4[C@H]3CC[C@@]21C | inactive
4 | CC(C)Oc1ccc(C2CC(=O)NC2=O)cc1 (configuration not stated) | inactive
5 | COc1ccc(/C(CC2OC(=O)c3ccccc32)=N\NC(N)=O)cc1 (configuration not stated) | inactive
6 | COc1cc(NC(=S)N2CCN(CCO)CC2)cc(OC)c1 | inactive
7 | Cc1ccc(/C=N/NC(=O)c2cc(-c3ccccc3)nc3ccccc23)o1 | inactive
8 | COC(=O)c1[nH]c2cccc(C)c2c1NC(=O)CN1CCCc2ccccc21 | inactive
9 | CCCCOc1ccc2c(c1)/C(=C(\C(Cl)=C(Cl)Cl)[N+](=O)[O-])N2 | inactive
10 | COCCNC(=O)C(=O)NCC1OCCN1C(=O)c1ccc(Cl)cc1 (configuration not stated) | inactive
11 | COCCCn1cnnc1SCC(=O)Nc1ccc(S(=O)(=O)N2CCCC2)cc1 | inactive
12 | CNc1ccc(Br)cc(C(=O)/C=C/c2cccc(OC)c2)c1=O | inactive
13 | CN(CCNC(=O)C1CCN(S(=O)(=O)N2CCOCC2)CC1)CCc1ccccc1 | inactive
14 | Cn1cccc1/C=N/n1c(-c2ccc(Cl)cc2Cl)n[nH]c1=S | inactive
15 | COc1ccc(CN2C(=O)c3cccnc3C2Nc2cc(Cl)ccc2OC)cc1 (configuration not stated) | inactive
16 | COc1ccc(-c2nc(C)ncc2-c2ccccc2)c(O)c1 | inactive
17 | O=C(COC(=O)c1cc2ccccc2cc1O)NCc1ccccc1 | inactive
18 | O=C(Nc1ccccn1)NC1CCCCC1 | inactive
19 | Cc1ccc(NC(=O)NNS(=O)(=O)c2ccc(Br)cc2)cc1 | inactive
20 | CC1CN(c2cc(=O)n(-c3ccccc3)c(=O)[nH]2)CC(C)O1 (configuration not stated) | inactive
21 | Cc1ccc(-n2nc(C(=O)NCc3ccc(C)o3)c3c4ccccc4n(C)c3c2=O)cc1 | inactive
22 | Nc1nc(N)nc(-c2cc(Cl)ccc2Cl)n1 | inactive
23 | COc1ccccc1NC(=O)Cn1nnc(-c2ccccc2NS(=O)(=O)c2ccccc2)n1 | inactive

Row | Compound | outcome
24 | CC1CCCN(C(=O)COC(=O)c2n[nH]c3ccccc23)C1 (configuration not stated) | inactive
25 | COc1ccc(S(=O)(=O)NCC(c2cccnc2)N2CCN(c3ccc(F)cc3)CC2)cc1C (configuration not stated) | inactive
26 | COc1ccc(-c2[nH]ncc2/C=N\NS(=O)(=O)c2ccc(Cl)cc2)cc1 | inactive
27 | CC1(C)CC(=O)C(CC2=C(O)CC(C)(C)CC2=O)=C(O)C1 | inactive
28 | COc1ccccc1OCc1ccc(C(=O)c2ccccc2)cc1 | inactive
29 | CSc1ccccc1OCc1cc(C(=O)N2CCC[C@H]2C(N)=O)no1 | inactive
30 | Cc1ccc(C(=O)NCC(=O)N(C)Cc2cccc(F)c2)s1 | inactive
31 | CCCC(=O)C1=C(O)C(C(=O)OC)C(C)(C)CC1=Nc1ccncc1 (configuration not stated) | inactive
32 | CSc1ccccc1NC(=O)CN1CCCCC1C (configuration not stated) | inactive
33 | CCSc1nnc(NC(=O)CCn2c(=O)oc3ccccc32)s1 | inactive
34 | O=C(CN1C(=O)c2ccccc2C1=O)NNC1=NS(=O)(=O)c2ccccc21 | inactive
35 | CCOc1cc(C(=O)OC(C)C(=O)Nc2ncc(Cl)cc2Cl)ccc1OCC(=O)N1CCOCC1 (configuration not stated) | inactive
36 | Cc1onc(-c2c(Cl)cccc2Cl)c1C(=O)N[C@@H]1C(=O)N2[C@@H]1SC(C)(C)[C@@H]2C(=O)O | inactive
37 | COc1ccccc1N1CCN(CCCNC(=O)C2CCCN(c3ncnc4c3nc3n4CCCCC3)C2)CC1 (configuration not stated) | inactive
38 | C=CCN1CCN(C(CC(C)C)c2nnnn2CCOC)CC1 (configuration not stated) | inactive
39 | Cn1c(CC(=O)Nc2ccc(F)cc2)nnc1SCC(=O)Nc1nncs1 | inactive
40 | O=C(Cn1nc(C(F)(F)F)c2c1CCC2)NC1CCCCC1 | inactive
41 | O=C(O)CCc1nc(-c2ccc(Cl)cc2)no1 | inactive
42 | O=C(CCCN1C(=O)[C@H]2CC=CC[C@H]2C1=O)NCc1nc(-c2ccc(Cl)cc2)no1 | inactive
43 | COc1ccc(NC(=O)CCS(=O)(=O)c2ccc3c(c2)CCN3C(C)=O)cc1 | inactive
44 | Cc1ccccc1NC(=O)CN1C(=O)S/C(=C\c2cccn2-c2cccc(C(=O)O)c2)C1=O | inactive
45 | COc1ccc(N2C(=O)C(=O)/C(=C(/O)c3ccc(C)cc3)C2c2cccnc2)cc1 (configuration not stated) | inactive
46 | COC(=O)c1ccc(COc2ccccc2/C=C/C(=O)c2ccc(OCC(=O)O)cc2)cc1 | inactive

Row | Compound | outcome
47 | CC(=O)Nc1ccc(OCCCNC(=O)c2c(-c3ccccc3)noc2C)cc1 | inactive
48 | Cc1ccc(C)c(S(=O)(=O)N2CCN(CC(=O)N3CCc4ccccc4C3)CC2)c1 | inactive
49 | CCc1c(C)nc2cc(-c3ccc(OC)c(OC)c3)nn2c1NCC1CC1 | inactive
50 | NC(=O)C1(Nc2ccc([N+](=O)[O-])cc2)CCCC1 | inactive
51 | O=C1CCC(C(=O)N2CCCCCC2)CN1CCc1ccc(Cl)cc1 (configuration not stated) | inactive
52 | CCN(CC)Cc1cc(Nc2ccnc3cc(Cl)ccc23)ccc1O | inactive
53 | O=C(C1CCCCC1)N1CCN(c2ncccn2)CC1 | inactive
54 | CCCCCC(=O)N1CCN(c2ccc(C(C)=O)cc2F)CC1 | inactive
55 | COc1ccc(OC)c2[nH]c(=O)c(CCNC(=O)c3ccc(S(=O)(=O)N(C)C)cc3)cc12 | inactive
56 | O=C(c1sc2cc([N+](=O)[O-])ccc2c1Cl)N1CCOCC1 | inactive
57 | COc1ccc(-c2cn3nc4c(nc3n2)CCCC4)cc1 | inactive
58 | O=C(CCC(=O)NNC(=O)Nc1cccc(Cl)c1)NCc1ccccc1 | inactive
59 | O=C(O)c1cccc(NC(=O)c2cn(-c3ccccc3)nc2-c2ccc(F)cc2)c1 | inactive
60 | CC(C)(C)c1cc(C(=O)NNC(=O)Nc2cccc(Cl)c2)n(Cc2ccccc2)n1 | inactive
61 | CC(CN1CCCCC1)OC(=O)c1ccc2c(c1)OCO2 (configuration not stated) | inactive
62 | COc1cccc(CC(=O)NNC(=O)c2ccc3c(c2)OCO3)c1 | inactive
63 | COC(=O)C1=C(C)N(CCCC(=O)O)C(=O)NC1c1cccc(Cl)c1Cl (configuration not stated) | inactive
64 | CCc1nnc(NC(=O)c2ccc(S(=O)(=O)N3CCOCC3)cc2)s1 | inactive
65 | COc1ccc(CN(C(=O)c2nsc(Cl)c2Cl)C(C(=O)NC2CCCC2)c2ccc(C)cc2)cc1 (configuration not stated) | inactive
66 | Cn1cc(SCC(=O)NCC2CCCO2)c2ccccc21 (configuration not stated) | inactive
67 | CN(Cc1ccc(F)cc1)C(=O)CN1CCN(S(=O)(=O)c2ccc3c(c2)OCCCO3)CC1 | inactive

— PubChem BioAssay AID588343 (Broad Institute, 2011)
